According to PubChem BioAssay AID624354 (Sanford-Burnham Center for Chemical Genomics, 2012):
In all, about 360,000 compounds went through this assay and about 3,800 (1.1%) were called active.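 Rule for the calls: active = compounds causing at least 50% loss of cell viability in the single-dose screen, relative to plate controls; inactive = the rest.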 The sample as a whole holds a higher share of actives than the screen did.

Experiment: viability loss with TRAIL in NB7+C8 cells, primary screen, TRAIL sensitizer project, cell-based, ATPlite luminescence (AID 624354)
Details: at 10 µM, hits give high values

Question: Which inhibition (viability loss, TRAIL sensitization) does the source give for `CN(C)N=Nc1ccc2nc[nH]c2c1` here?
Answer: -7.76% (inactive)

Question: Which inhibition (viability loss, TRAIL sensitization) does the source give for `CCc1ccc(-n2c(=S)sc3c(=O)n(-c4ccccc4OC)c(=S)[nH]c32)cc1` here?
Answer: -3.67% (inactive)

Question: With `CCOC(=O)CCc1c(C)c2ccc(OCc3nn[nH]n3)c(C)c2oc1=O` as the compound, how does the inhibition (viability loss, TRAIL sensitization) read?
Answer: -5.29% (inactive)

Question: For `CN1C(=O)c2ccccc2C(C(=O)NCCCN2CCCC2)C1c1c[nH]c2ccccc12` (centres undefined), which inhibition (viability loss, TRAIL sensitization) is on record?
Answer: 61.6% (active)

Question: With `COc1ccc(CCNC(=O)c2c(C)nn(-c3ccccc3)c2Cl)cc1` as the compound, how does the inhibition (viability loss, TRAIL sensitization) read?
Answer: -4.85% (inactive)

Question: With `CCc1ccc2oc(-c3ccc(N)cc3)nc2c1` as the compound, how does the inhibition (viability loss, TRAIL sensitization) read?
Answer: 74.9% (active)

Question: For `CCN(Cc1ccncc1)C(=S)Nc1ccccc1C`, which inhibition (viability loss, TRAIL sensitization) is on record?
Answer: -14.3% (inactive)

Question: With `CCCCN(C(=O)C1=NN(c2cc(C)ccc2C)C(=O)CC1)c1c(N)n(CCC)c(=O)[nH]c1=O` as the compound, how does the inhibition (viability loss, TRAIL sensitization) read?
Answer: -7.09% (inactive)

Question: Which inhibition (viability loss, TRAIL sensitization) does the source give for `CCn1cc(C(=O)NCC(=O)NC(C)(C)CO)c(=O)c2cc3c(cc21)OCO3` here?
Answer: -16.5% (inactive)

Question: Which inhibition (viability loss, TRAIL sensitization) does the source give for `CC(C)COc1ccc(C(=O)OCC(=O)NCCC2=CCCCC2)cc1` here?
Answer: -6.49% (inactive)

Question: Which inhibition (viability loss, TRAIL sensitization) does the source give for `CNC(=S)N1CCC(NC(=O)C(Cc2ccc(F)cc2)NC(C)=O)CC1` (centres undefined) here?
Answer: -1.63% (inactive)

Question: Which inhibition (viability loss, TRAIL sensitization) does the source give for `COc1ccc(NS(=O)(=O)c2ccc(C)c(C(=O)N(C)Cc3ccc(OC)cc3OC)c2)cc1` here?
Answer: 17.8% (inactive)

Question: For `O=C(CC1SC(=Nc2ccccc2F)N(CCN2CCOCC2)C1=O)Nc1ccc(F)cc1F` (centres undefined), which inhibition (viability loss, TRAIL sensitization) is on record?
Answer: 72.8% (active)

Question: With `CCCCc1c(-c2ccc(Cl)cc2)ncn1CCc1ccccc1OC` as the compound, how does the inhibition (viability loss, TRAIL sensitization) read?
Answer: 31.8% (inactive)

Question: Which inhibition (viability loss, TRAIL sensitization) does the source give for `CCOC(=O)C1CCN(C(=O)C2CCN(S(=O)(=O)CC)CC2)CC1` here?
Answer: -7.6% (inactive)

Question: With `C=CCN(CC=C)C(=O)CN1C(=O)c2ccccc2C1=O` as the compound, how does the inhibition (viability loss, TRAIL sensitization) read?
Answer: 36.5% (inactive)

Question: Which inhibition (viability loss, TRAIL sensitization) does the source give for `COc1ccc(C(O)c2nc(-c3ccc4c(c3)OCO4)cs2)cc1` (centres undefined) here?
Answer: -6.82% (inactive)

Question: For `COc1ccc(CCc2nnc(CCC(=O)NCc3cnn(-c4ccccc4C)c3)o2)cc1`, which inhibition (viability loss, TRAIL sensitization) is on record?
Answer: 2.59% (inactive)

Question: Which inhibition (viability loss, TRAIL sensitization) does the source give for `Cc1nc(NC(=O)c2ccc3c(c2)OCCO3)ccc1Br` here?
Answer: 21.7% (inactive)

Question: Which inhibition (viability loss, TRAIL sensitization) does the source give for `Cn1c(-c2ccc(C(=O)c3ccccc3)s2)nc2ccccc21` here?
Answer: 66.6% (active)

Question: For `C/C(=N\NC(=O)COc1ccc(C)cc1[N+](=O)[O-])c1ccc2c(c1)OCCO2`, which inhibition (viability loss, TRAIL sensitization) is on record?
Answer: -2.67% (inactive)

Question: For `CCOc1ccc(C(C)=O)cc1COC(=O)CNC(=O)c1cccs1`, which inhibition (viability loss, TRAIL sensitization) is on record?
Answer: -4.84% (inactive)

Question: With `O=C(CNC(=O)C(c1ccccc1)c1ccccc1)N/N=C\c1ccc2c(c1)OCO2` as the compound, how does the inhibition (viability loss, TRAIL sensitization) read?
Answer: 9.36% (inactive)

Question: For `COCc1cc(=O)[nH]c2cc(NC(=O)C(F)(F)F)c(C)cc12`, which inhibition (viability loss, TRAIL sensitization) is on record?
Answer: 1.06% (inactive)

Question: For `CC(=O)Nc1ccc(SCC(=O)NC(=O)c2ccc(Cl)cc2)cc1`, which inhibition (viability loss, TRAIL sensitization) is on record?
Answer: -7.06% (inactive)

Question: Which inhibition (viability loss, TRAIL sensitization) does the source give for `Cc1ccc(N2C(=O)C3C(c4ccccc4)(C2=O)C3(c2ccccc2)c2ccccc2)cc1` (centres undefined) here?
Answer: 11.6% (inactive)

Question: With `O=C(OC12CC3CC(CC(C3)C1)C2)c1ccc(NCc2cc(O)ccc2O)cc1` as the compound, how does the inhibition (viability loss, TRAIL sensitization) read?
Answer: 86.4% (active)

Question: For `Cc1ccc(/C=N/NC(=O)c2sccc2OCc2ccc(F)cc2)cc1`, which inhibition (viability loss, TRAIL sensitization) is on record?
Answer: 15.2% (inactive)

Question: With `CC1CN(S(=O)(=O)c2ccccc2)C(C)CN1S(=O)(=O)c1ccccc1` (centres undefined) as the compound, how does the inhibition (viability loss, TRAIL sensitization) read?
Answer: 7.64% (inactive)

Question: With `O=C(/C=C/c1ccc([N+](=O)[O-])o1)NNC(=O)c1ccc(F)cc1` as the compound, how does the inhibition (viability loss, TRAIL sensitization) read?
Answer: 32.1% (inactive)

Question: For `Cc1ccc(-c2ccnc3[nH]n(-c4ccccc4)c(=O)c23)cc1`, which inhibition (viability loss, TRAIL sensitization) is on record?
Answer: -11.3% (inactive)

Question: Which inhibition (viability loss, TRAIL sensitization) does the source give for `Cc1ccc(C(=O)O/N=C(\N)c2ccccn2)cc1Cl` here?
Answer: 74.5% (active)

Question: Which inhibition (viability loss, TRAIL sensitization) does the source give for `O=C(C(Cc1ccccc1)n1cccc1)N1CCN(C2CCCCC2)CC1` (centres undefined) here?
Answer: 1.84% (inactive)

Question: With `CC1(C(=O)NCc2ccco2)Cc2c(-c3ccc4c(c3)OCO4)ccnc2O1` (centres undefined) as the compound, how does the inhibition (viability loss, TRAIL sensitization) read?
Answer: 14.9% (inactive)

Question: With `O=C(CN1C(=O)NC(Cc2ccccc2)(Cc2ccccc2)C1=O)NCC1CCCCC1` as the compound, how does the inhibition (viability loss, TRAIL sensitization) read?
Answer: -33.8% (inactive)

Question: With `COc1ccc(C(C)NC(=S)NC2CCCCC2)cc1OC` (centres undefined) as the compound, how does the inhibition (viability loss, TRAIL sensitization) read?
Answer: -10.3% (inactive)

Question: For `COc1ccc(-n2nnnc2SCC(=O)NCc2cccs2)cc1`, which inhibition (viability loss, TRAIL sensitization) is on record?
Answer: 1.36% (inactive)

Question: For `CCC(C)C(NC(=O)C1CCC(=O)N1C(=O)OCc1ccccc1)C(=O)NC(C(=O)N1CCCC1C(N)=O)C(C)CC` (centres undefined), which inhibition (viability loss, TRAIL sensitization) is on record?
Answer: 1.84% (inactive)

Question: With `Cc1ccc(N2CCN(c3ccc(C)cc3)C2c2ccccn2)cc1` as the compound, how does the inhibition (viability loss, TRAIL sensitization) read?
Answer: -11.7% (inactive)

Question: With `O=C(O)Cc1ccc(NCc2ccccc2Cl)cc1` as the compound, how does the inhibition (viability loss, TRAIL sensitization) read?
Answer: 8.54% (inactive)

Question: For `Oc1cccc2cc(-c3ccncc3)cnc12`, which inhibition (viability loss, TRAIL sensitization) is on record?
Answer: 47.7% (inactive)

Question: Which inhibition (viability loss, TRAIL sensitization) does the source give for `Cc1ccc(-c2nc(-c3cccnc3)sc2CC(=O)Nc2ccc(C)c(Cl)c2)cc1` here?
Answer: 18.7% (inactive)

Question: Which inhibition (viability loss, TRAIL sensitization) does the source give for `COc1ccccc1N1CCN(S(=O)(=O)c2ccc3c(c2)NC(=O)CS3)CC1` here?
Answer: 8.43% (inactive)

Question: With `Cc1cc(C)cc(NC(=O)NCc2ccccn2)c1` as the compound, how does the inhibition (viability loss, TRAIL sensitization) read?
Answer: 7.88% (inactive)

Question: For `CCc1ccc(-c2cc(C(=O)NN3CCN(C)CC3)c3ccccc3n2)cc1`, which inhibition (viability loss, TRAIL sensitization) is on record?
Answer: 58.3% (active)

Question: With `Cc1nn(Cc2ccc(C(=O)N3N=C(C(F)F)CC3(O)C(F)F)cc2)c(C)c1[N+](=O)[O-]` (centres undefined) as the compound, how does the inhibition (viability loss, TRAIL sensitization) read?
Answer: 0.592% (inactive)

Question: For `Clc1ccc(-c2cc(-c3ccccn3)on2)c(Cl)c1`, which inhibition (viability loss, TRAIL sensitization) is on record?
Answer: 87.7% (active)

Question: For `CCOc1ccc(N/C=C/C(=O)c2ccccc2)cc1`, which inhibition (viability loss, TRAIL sensitization) is on record?
Answer: 66.6% (active)

Question: Which inhibition (viability loss, TRAIL sensitization) does the source give for `O=C(/C=C/Nc1ccc(S(=O)(=O)Nc2cnc3ccccc3n2)cc1)c1cccnc1` here?
Answer: -7.32% (inactive)

Question: For `O=C(CSC(=S)N1CCOCC1)c1ccccc1`, which inhibition (viability loss, TRAIL sensitization) is on record?
Answer: 57.5% (active)

Question: With `O=C(C[C@H]1C/C=C\C[C@@H](NC(=O)OCC2c3ccccc3-c3ccccc32)C(=O)O[C@@H](c2ccccc2)CNC1=O)N[C@H](CO)Cc1ccccc1` as the compound, how does the inhibition (viability loss, TRAIL sensitization) read?
Answer: 73.9% (active)

Question: Which inhibition (viability loss, TRAIL sensitization) does the source give for `O=C(Nc1cccc2c1N(C(=O)c1ccco1)CCC2)c1ccco1` here?
Answer: -4.17% (inactive)

Question: For `CSc1nnc(NC(=O)c2nc(S(=O)(=O)Cc3ccc(C)cc3)ncc2Cl)s1`, which inhibition (viability loss, TRAIL sensitization) is on record?
Answer: 66.5% (active)

Question: With `COC(C)(C)[C@]12CC(O)(C(C)C)ON1[C@H]1CCCCC1N2O` (some centres undefined) as the compound, how does the inhibition (viability loss, TRAIL sensitization) read?
Answer: -21.2% (inactive)

Question: With `Cc1ccc(C(=O)COC(=O)CCN2C(=O)C3C4CCC(C4)C3C2=O)cc1C` (centres undefined) as the compound, how does the inhibition (viability loss, TRAIL sensitization) read?
Answer: -8.78% (inactive)

Question: For `Cc1cc(C)c(S(=O)(=O)NN=C2c3ccccc3[C@H]3Cc4csc[n+]4[C@@H]23)c(C)c1`, which inhibition (viability loss, TRAIL sensitization) is on record?
Answer: -3.55% (inactive)

Question: Which inhibition (viability loss, TRAIL sensitization) does the source give for `O=C(c1cc2c(s1)CCC2)N1CCN(c2ccccc2)CC1` here?
Answer: -1.76% (inactive)

Question: With `Fc1ccc(-c2ccc(CNCc3ccccn3)o2)cc1Cl` as the compound, how does the inhibition (viability loss, TRAIL sensitization) read?
Answer: 4.36% (inactive)

Question: For `Cc1cccc2c1-c1sc(C(=O)NCCCN3CCc4ccccc4C3)cc1CO2`, which inhibition (viability loss, TRAIL sensitization) is on record?
Answer: 11.6% (inactive)
